Results from PubChem BioAssay (EPA / NIEHS).
Activity calls are given as the source filed them. Rule for the calls: active = hit-call score of the fitted dose curve at least 0.9, where 1 is the maximum; inactive = score below 0.9.

The molecules below were run against Transcriptional activator Myb (Homo sapiens) (UniProt P10242) (assay: ATG_Myb_CIS: Attagene CIS-FACTORIAL HepG2 Assay for human Myeloblastosis (Myb) Proto-Oncogene Transcription Factor (AID 2282986)). Settings: HepG2 Attagene CIS-FACTORIAL Myb reporter transcription; actives raise or lower the signal.
How it was run: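 Reporter mRNA is quantified by RT-PCR and capillary electrophoresis 24 h after dosing HepG2 cells transfected with cis-regulated reporter units, which track endogenous transcription factor activity. Gain and loss of signal are fitted versus DMSO baseline.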

Chain of Transcriptional activator Myb (Homo sapiens) (P10242 whole entry, looked up): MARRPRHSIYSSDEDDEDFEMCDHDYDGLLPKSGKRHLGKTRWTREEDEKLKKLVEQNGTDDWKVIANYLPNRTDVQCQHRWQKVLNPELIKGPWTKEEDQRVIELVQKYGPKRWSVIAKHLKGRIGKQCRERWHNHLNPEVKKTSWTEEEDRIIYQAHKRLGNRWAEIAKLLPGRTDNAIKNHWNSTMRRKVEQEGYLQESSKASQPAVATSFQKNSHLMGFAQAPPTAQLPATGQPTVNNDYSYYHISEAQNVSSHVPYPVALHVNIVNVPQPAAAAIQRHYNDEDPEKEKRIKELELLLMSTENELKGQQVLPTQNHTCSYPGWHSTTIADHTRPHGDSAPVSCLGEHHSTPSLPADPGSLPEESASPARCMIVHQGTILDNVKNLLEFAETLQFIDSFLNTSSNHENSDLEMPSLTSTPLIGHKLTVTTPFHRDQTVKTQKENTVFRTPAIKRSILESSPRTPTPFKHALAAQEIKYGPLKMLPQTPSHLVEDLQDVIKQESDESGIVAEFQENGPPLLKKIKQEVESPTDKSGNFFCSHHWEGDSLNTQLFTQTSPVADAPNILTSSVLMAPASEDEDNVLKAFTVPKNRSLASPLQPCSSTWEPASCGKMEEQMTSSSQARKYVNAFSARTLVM

Question: How did the outcome turn out when `CC(C)Nc1nc(N)nc(Cl)n1` was run?
Answer: inactive

Question: Which outcome does the source give for `C=Cc1ccc(C)cc1` here?
Answer: inactive

Question: For `CCOc1ccc(NC(=O)CC(C)O)cc1` (stereo not given), which outcome is on record?
Answer: inactive

Question: Which outcome does the source give for `Cc1ccc(OC(=O)c2ccccc2O)cc1` here?
Answer: inactive

Question: How did the outcome turn out when `COC(=O)c1ccc([N+](=O)[O-])cc1` was run?
Answer: inactive

Question: For `C=C(C)CNCC`, which outcome is on record?
Answer: inactive

Question: For `CCCC(O)C(O)CO` (stereo not given), which outcome is on record?
Answer: inactive

Question: How did the outcome turn out when `CN1C(=O)c2ccccc2C1=O` was run?
Answer: inactive

Question: Which outcome does the source give for `C=C(C)C(=O)OCCOCCOCCOCCOC(=O)C(=C)C` here?
Answer: inactive

Question: How did the outcome turn out when `CC(=O)Nc1ccc(C(=O)CCl)cc1` was run?
Answer: inactive

Question: With `OC[C@H]1O[C@@H]2O[C@H]3[C@H](O)[C@@H](O)[C@@H](O[C@H]4[C@H](O)[C@@H](O)[C@@H](O[C@H]5[C@H](O)[C@@H](O)[C@@H](O[C@H]6[C@H](O)[C@@H](O)[C@@H](O[C@H]7[C@H](O)[C@@H](O)[C@@H](O[C@H]8[C@H](O)[C@@H](O)[C@@H](O[C@H]9[C@H](O)[C@@H](O)[C@@H](O[C@H]1[C@H](O)[C@H]2O)O[C@@H]9CO)O[C@@H]8CO)O[C@@H]7CO)O[C@@H]6CO)O[C@@H]5CO)O[C@@H]4CO)O[C@@H]3CO` as the molecule, how does the outcome read?
Answer: inactive

Question: For `CCCCCCOC(=O)C(C)C`, which outcome is on record?
Answer: inactive

Question: `O=C(O)c1cccnc1C(=O)O` was tested. Which outcome did it give?
Answer: inactive

Question: For `C=CC(=O)OCCCC`, which outcome is on record?
Answer: inactive

Question: Which outcome does the source give for `CCc1ccc(O)cc1` here?
Answer: inactive

Question: `CC1=NN(c2ccc(S(=O)(=O)O)cc2)C(=O)C1` was tested. Which outcome did it give?
Answer: inactive

Question: Which outcome does the source give for `CCO/C=C1\N=C(c2ccccc2)OC1=O` here?
Answer: inactive

Question: `C[N+](C)(C)CCCCCC[N+](C)(C)C` was tested. Which outcome did it give?
Answer: inactive

Question: For `Nc1ccc(NCCO)c([N+](=O)[O-])c1`, which outcome is on record?
Answer: inactive

Question: For `CCCC(C)=O`, which outcome is on record?
Answer: inactive

Question: For `CS(C)=O`, which outcome is on record?
Answer: inactive

Question: How did the outcome turn out when `C=CCOC(=O)CCCCCC` was run?
Answer: inactive

Question: With `Nc1ccn([C@H]2CS[C@@H](CO)O2)c(=O)n1` as the molecule, how does the outcome read?
Answer: inactive

Question: For `O=P(O)(O)O`, which outcome is on record?
Answer: inactive

Question: `CCCOC(=O)c1c(Cl)c(Cl)c(Cl)c(Cl)c1C(=O)OCCC` was tested. Which outcome did it give?
Answer: inactive

Question: How did the outcome turn out when `Cc1c(Cl)cccc1[N+](=O)[O-]` was run?
Answer: inactive

Question: For `CCCCC(CC)COC(C)=O` (stereo not given), which outcome is on record?
Answer: inactive

Question: With `CC(C)(N=C=O)c1cccc(C(C)(C)N=C=O)c1` as the molecule, how does the outcome read?
Answer: inactive

Question: How did the outcome turn out when `CCCN(CCC)S(=O)(=O)c1ccc(C(=O)O)cc1` was run?
Answer: inactive

Question: For `CCOc1ccc(NC(=O)CC(C)=O)cc1`, which outcome is on record?
Answer: inactive

Question: `CC1(C)O[C@@H]2[C@@H](CO[C@@]3(COS(N)(=O)=O)OC(C)(C)O[C@@H]23)O1` was tested. Which outcome did it give?
Answer: inactive

Question: How did the outcome turn out when `CC(C)CCCCCCCCCCCCCCC(=O)O` was run?
Answer: inactive

Question: How did the outcome turn out when `CCOC(=O)C1OC1c1ccccc1` (stereo not given) was run?
Answer: inactive

Question: Which outcome does the source give for `Cc1ccc2c(c1)C(=O)OC2=O` here?
Answer: inactive

Question: For `Nc1ccc(Cl)c([N+](=O)[O-])c1`, which outcome is on record?
Answer: inactive
